ChEMBL document CHEMBL3433997, “St. Jude Leishmania screening dataset” (2016)

biological target: Hexose transporter 1 (Plasmodium falciparum) (UniProt O97467); test: ST_JUDE_LEISH: Cytotoxicity at 2uM final concentration against transgenic Leishmania Mexicana promastigotes LmPfHT that are glucose transport deficient and complemented with the Plasmodium falciparum hexose transporter. Activity is measured by DNA content using SYBR green in vitro; assay type: functional

Row | SMILES | inhibition [%]
1 | CN(C)c1ccc(CN2CCC(NC(=O)c3ccc(-c4ccc(N(C)C)cc4)s3)CC2)cc1 | -0.22
2 | COc1cc(F)c2nccc([C@@H](O)CN3CCC(NCc4ccc5c(n4)NC(=O)CS5)C(F)C3)c2c1 (some centres undefined) | 3.06
3 | CS(=O)(=O)c1ccc(CNCc2ccc(-c3ccc(-c4nc5cc(F)ccc5[nH]4)s3)cc2)cc1 | 10.9
4 | CCC1=C(CC2NCCc3cc(OC)c(OC)cc32)CC2c3cc(OC)c(OC)cc3CCN2C1 (centres undefined) | 92.4
5 | COc1ccc(-c2nc(NC(=O)Cc3cccc(OC)c3)sc2C)cc1 | 0.46
6 | CC(NCCC1CCC(NC(=O)N[C@H](C)C(O)(c2ccccc2)c2ccccc2)CC1)c1cccc2ccccc12 (some centres undefined) | 16.2
7 | CCCCCCNCCOc1ccc(-c2nc(-c3ccccc3)c(-c3ccccc3)[nH]2)cc1 | 1.32
8 | CC(C)Cn1cc(C2CCN(CCN3CCC(CNC(=O)c4ccc(-c5ccc(C(F)(F)F)cc5)cc4)CC3)CC2)c2ccccc21 | 3.07
9 | O=c1[nH]ccc2nc(N[C@@H]3CCNC3)nc(Nc3cccc(S(=O)(=O)N4CCOCC4)c3)c12 | 3.93
10 | COC(=O)C(NC(=O)NC1CCN(c2ccnc(Nc3ccc(F)cc3)n2)C1)c1ccccc1 (centres undefined) | -1.97
11 | CC(C)CN1C(=O)c2ccc(C(=O)Nc3nccs3)cc2C1=O | 1.52
12 | CC1CCCCN1CCCNc1ncc2c(-c3ccc(NC(=O)Nc4cc(C(F)(F)F)ccc4F)c(F)c3)nn(C)c2n1 (centres undefined) | -0.99
13 | Cc1nc(C)c(-c2ccc(Sc3ccc(Cl)cc3)cc2)c(O)c1Br | -1.57
14 | CC1(C)CC(NC(=O)NC2CCN(Cc3ccccc3)CC2)CC(C)(CNC(=O)NC2CCN(Cc3ccccc3)CC2)C1 (centres undefined) | 5.93
